Several values for one entry are separate records, joined by “and”; a condition that tells them apart may be missing. Equal entries are not always repeated. Records with an inconclusive call do not appear. Values without a mark were called inactive. Activity calls are given as the source filed them. The call rests on the fitted dose curve; in most records, active means well fitted curve in the direction sought with a large enough effect; inconclusive means small, poorly fitted or top-dose-only effect, or another doubt; inactive means no such curve, though single readings can be large; an effect the other way counts as inactive or inconclusive.

The text below walks through data of PubChem BioAssay (NCATS).

For assay [1], the system named is Zika virus NS2B-NS3 protease. Nature of the assay: Primary screen GU AMC qHTS for Zika virus inhibitors (AID 1347154). Further: nearly all actives have a fitted effect of over 70% in size. Further: potency means the concentration at half of the fitted maximal effect.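 On activity change, negative = inhibition: 0% = no-inhibitor control and -100% = no-enzyme control.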 The method, boiled down: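 Unlinked Zika NS2B hydrophilic domain–NS3 protease complex at 25 nM in 10 mM Tris-HCl pH 8.0, 0.01% Tween 20, with an AMC peptide substrate. Fluorescence change (340/450 nm) over 15 min at room temperature, normalized to controls, fitted to 4-parameter Hill.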
Background: In qHTS, concentration-response curves come from the screen itself.

Assay [2] can be described thus: qHTS to identify inhibitors of the type 1 interferon - major histocompatibility complex class I in skeletal muscle: primary screen against the NCATS Pharmaceutical Collection (AID 1347407).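 Further: luminescence of HiBiT knocked into endogenous HLA-B as interferon-induced MHC class I level.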 Further: potency means the concentration at half of the fitted maximal effect. On activity change, negative = inhibition: on the % scale 0 is the no-effect control and ±100 the full control effect. The method, boiled down:
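Luminescence from HiBiT-tagged endogenous HLA-B*08:01 served as the read-out of IFN-beta-induced MHC class I in CRISPR-engineered C25cl48 myoblasts. Cells received 4 ng/ml IFN-beta plus compound (high final 46 uM, […]) for 24 h.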

Assay [3] addresses Protein phosphatase 1D (Homo sapiens) (UniProt O15297). Nature of the assay: RapidFire Mass Spectrometry qHTS Assay for Modulators of WT P53-Induced Phosphatase 1 (WIP1) (AID 1347424).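 Further: series mostly up to about 63 µM; plate controls were DMSO wells for no effect and GSK830371 inhibitor control at 10 µM for full effect.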 The essentials: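 RapidFire MS readout of dephosphorylated VEPPL-S-QETFS product, with 1 uM isotope-labelled peptide standard. Reaction: 10 nM WIP1, 2 uM phosphopeptide substrate, 5 min, room temperature, after 1 h compound preincubation; stopped with 0.5% formic acid.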

For assay [4] the target is unchanged. Nature of the assay: Rhodamine-PBP qHTS Assay for Modulators of WT P53-Induced Phosphatase 1 (WIP1) (AID 1347425). Further: % of control where 0% means no effect. The essentials:
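The read-out is the change in Rhodamine-PBP fluorescence (f1 - f0, ex 525/em 598 nm) as Pi is released, read each minute for 11 min. Final reaction: 5 nM WIP1, 10 uM phosphopeptide VEPPL-pS-QETFS, 10 uM Rh-PBP, 50 mM Tris-HCl pH 7.5, 30 mM MgCl2. Compound was preincubated with enzyme for 1 hour at room temperature.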

Assay [5] can be described thus: qHTS to identify inhibitors of the type 1 interferon - major histocompatibility complex class I in skeletal muscle: primary screen against the NCATS Mechanism Interrogation Plate v5.0 (MIPE) Libary (AID 1347411). Further: nearly all actives have a fitted effect of over 65% in size. Further: potency means the concentration at half of the fitted maximal effect.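 On activity change, negative = inhibition: plate controls were vehicle for no effect and reference inhibitor for full effect.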 The essentials: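 HLA-B HiBit myoblasts, dexamethasone-free medium + 4 ng/ml IFN-b, 24 h compound, 11-pt 1:3 from 46 uM final. Readout: Nano-Glo HiBiT lytic luminescence after 10 min lysis, RT.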

A short description of assay [6]: Primary qHTS for inhibitors of La Crosse Virus (LACV) - induced cell death in SH-SY5Y cells (AID 1508616).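 Further: top concentration of the series differs between compounds; 0% = infected DMSO wells and 100% = uninfected DMSO wells; higher means more rescue of cells from virus-induced death.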 The method, boiled down: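 Cytopathicity rescue screen: compounds pinned onto SH-SY5Y cells, which are then infected with LACV (MOI 0.01) and held 6 days at 37C. Percent activity is scaled between infected DMSO control and uninfected DMSO control.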

Protein phosphatase 1D (Homo sapiens), sequence (O15297 whole entry, looked up): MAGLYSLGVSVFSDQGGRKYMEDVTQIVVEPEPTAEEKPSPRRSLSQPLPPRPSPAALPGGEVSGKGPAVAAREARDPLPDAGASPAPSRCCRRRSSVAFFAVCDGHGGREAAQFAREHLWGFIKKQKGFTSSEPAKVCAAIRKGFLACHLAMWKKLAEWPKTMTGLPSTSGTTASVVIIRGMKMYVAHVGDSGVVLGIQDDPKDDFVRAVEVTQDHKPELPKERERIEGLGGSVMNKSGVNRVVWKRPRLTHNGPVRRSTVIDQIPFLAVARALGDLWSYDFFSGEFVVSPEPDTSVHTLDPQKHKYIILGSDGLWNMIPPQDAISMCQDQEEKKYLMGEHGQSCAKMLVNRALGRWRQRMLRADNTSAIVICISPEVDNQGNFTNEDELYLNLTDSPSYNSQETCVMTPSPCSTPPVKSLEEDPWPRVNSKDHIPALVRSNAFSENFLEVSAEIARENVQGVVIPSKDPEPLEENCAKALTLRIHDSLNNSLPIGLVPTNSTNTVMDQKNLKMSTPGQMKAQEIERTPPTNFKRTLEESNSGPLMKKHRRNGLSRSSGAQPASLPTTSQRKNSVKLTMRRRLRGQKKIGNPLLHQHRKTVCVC

Turning to `C[C@@H](CN1CC(=O)NC(=O)C1)N1CC(=O)NC(=O)C1`, the Potency entry in assay [1] and in assay [2] was “inactive” each time. Besides, the result in assay [3] and in assay [4] was inactive.
Consider `CCn1cc(C(=O)O)c(=O)c2cc(F)c(N3CCNCC3)nc21`, for which the Potency result in assay [1] and in assay [2] was “inactive” in each case. The result in assay [3] and in assay [4] was inactive.
Regarding `CC(C)OC(=O)C(C(=O)OC(C)C)=C1SC=CS1`, the Potency entry in assay [1], in assay [2] and in assay [5] was “inactive” throughout. In assay [4], the outcome was inactive.
Take `C[C@]12C=CC(=O)C=C1CC[C@@H]1[C@@H]2C(=O)C[C@@]2(C)[C@H]1CC[C@]2(O)C(=O)CO`: the Potency result in assay [1] and in assay [2] was “inactive” throughout. In addition, the compound was classed as inactive in assay [3] and in assay [4].
Regarding `CC(C)(C#N)c1cc(Cn2cncn2)cc(C(C)(C)C#N)c1`, the Potency result in assay [1], in assay [2], in assay [5] and in assay [6] was “inactive” in each case. For the same compound, the outcome in assay [3] and in assay [4] was inactive.
Consider `CCN(C)C(=O)Oc1cccc([C@H](C)N(C)C)c1`, for which the Potency entry in assay [1] and in assay [2] was “inactive” each time. Besides, the compound was called inactive in assay [3] and in assay [4].
Regarding `CC1=CC(=O)c2ccccc2C1=O`, the Potency entry in assay [1] and in assay [2] was “inactive” throughout. The compound was classed as inactive in assay [3] and in assay [4].
With `CN(Cc1cc(Br)cc(Br)c1N)C1CCCCC1`, the Potency result in assay [1], in assay [2], in assay [5] and in assay [6] was “inactive” in each case. Moreover, the compound was classed as inactive in assay [3] and in assay [4].
Regarding `Cc1nnc(NS(=O)(=O)c2ccc(N)cc2)s1`, the Potency result in assay [1], in assay [2] and in assay [5] was “inactive” in each case. Moreover, the result in assay [4] was inactive.
For `CC(C)Cn1cnc2c(N)nc3ccccc3c21`, the Potency entry in assay [1], in assay [2], in assay [5] and in assay [6] was “inactive” throughout. The compound was classed as inactive in assay [3] and in assay [4].
Turning to `Cn1c(=O)c2c(ncn2CC(O)CO)n(C)c1=O` (stereo unspecified), the Potency entry in assay [1], in assay [2], in assay [5] and in assay [6] was “inactive” each time. For the same compound, the compound was called inactive in assay [3] and in assay [4].
As for `CCCOc1ccc(C(=O)OCCN(CC)CC)cc1N`, the Potency result in assay [1], in assay [2], in assay [5] and in assay [6] was “inactive” throughout. For the same compound, the compound was called inactive in assay [3] and in assay [4].
In the case of `OC(Cn1cncn1)(Cn1cncn1)c1ccc(F)cc1F`, the Potency result in assay [1], in assay [2], in assay [5] and in assay [6] was “inactive” throughout. The call in assay [4] was inactive.
Turning to `CN(C)c1ccc(C(=C2C=CC(=[N+](C)C)C=C2)c2ccc(N(C)C)cc2)cc1`, in assay [1], the Potency entry was “inactive”. Further, the Potency in assay [2] was 9.38 µM (active); in assay [5] it was 3.7 µM (active). For the same compound, the result in assay [3] and in assay [4] was inactive.
As to `CCCc1cc(C(N)=S)ccn1`, the Potency entry in assay [1] and in assay [2] was “inactive” each time. Further, the compound was called inactive in assay [3] and in assay [4].
On to `C#CCN[C@@H]1CCc2ccccc21`, for which the Potency result in assay [1], in assay [2], in assay [5] and in assay [6] was “inactive” in each case. Moreover, the result in assay [3] and in assay [4] was inactive.
`CCN[C@H]1C[C@H](C)S(=O)(=O)c2sc(S(N)(=O)=O)cc21`: the Potency result in assay [1] and in assay [2] was “inactive” each time. Moreover, the call in assay [3] and in assay [4] was inactive.
In the case of `CCOC(=O)[C@H](CCc1ccccc1)N[C@H]1CS[C@H](c2cccs2)CN(CC(=O)O)C1=O`, the Potency result in assay [1], in assay [2] and in assay [5] was “inactive” each time. Moreover, the call in assay [4] was inactive.
Take `CN(CCOc1ccc(CC2SC(=O)NC2=O)cc1)c1ccccn1` (stereo unspecified): the Potency result in assay [1], in assay [2] and in assay [5] was “inactive” throughout. The call in assay [3] and in assay [4] was inactive.
Take `CC(C)C[C@H](NC(=O)[C@H](CCc1ccccc1)NC(=O)CN1CCOCC1)C(=O)N[C@@H](Cc1ccccc1)C(=O)N[C@@H](CC(C)C)C(=O)[C@@]1(C)CO1`: the Potency entry in assay [1] is “inactive”. In addition, the Potency in assay [2] is 0.0938 µM (active); in assay [5], 0.0262 µM (active). In addition, the call in assay [3] and in assay [4] was inactive.
In the case of `CCOCC(O)COc1ccc(NC(=O)CC[S+](C)C)cc1` (stereo unspecified), the Potency result in assay [1], in assay [2], in assay [5] and in assay [6] was “inactive” each time. Further, the compound was classed as inactive in assay [4].
On to `NC(N)=NC(N)=NCCc1ccccc1`, for which the Potency result in assay [1], in assay [2], in assay [5] and in assay [6] was “inactive” throughout. For the same compound, the call in assay [3] and in assay [4] was inactive.
As to `CCCCOc1ccc(CC(=O)NO)cc1`, the Potency result in assay [1], in assay [2], in assay [5] and in assay [6] was “inactive” each time. For the same compound, the compound was classed as inactive in assay [3] and in assay [4].
In the case of `CN1CCCC(n2nc(Cc3ccc(Cl)cc3)c3ccccc3c2=O)CC1` (stereo unspecified), the Potency result in assay [1], in assay [2] and in assay [6] was “inactive” each time. Also, the outcome in assay [4] was inactive.
`CCOC(=O)c1ccc(C#Cc2ccc3c(c2)C(C)(C)CCS3)nc1`: in assay [1], the Potency is 31.6 µM (active) and 21.5 µM (active). The Potency entry in assay [2] and in assay [6] was “inactive” each time. Also, the result in assay [3] and in assay [4] was inactive.
`CO[C@@H]1[C@@H](OC(N)=O)[C@@H](O)[C@H](Oc2ccc3c(O)c(NC(=O)c4ccc(O)c(CC=C(C)C)c4)c(=O)oc3c2C)OC1(C)C`: the Potency entry in assay [1] and in assay [2] was “inactive” throughout. The call in assay [4] was inactive.
`COc1ccc2c(c1)c(CC(=O)OCC(=O)O)c(C)n2C(=O)c1ccc(Cl)cc1`: the Potency entry in assay [1], in assay [2] and in assay [6] was “inactive” throughout. In assay [3], the compound was called inactive.
With `CC(C)(C)NC(=O)[C@H]1CC[C@H]2[C@@H]3CC[C@H]4NC(=O)C=C[C@]4(C)[C@H]3CC[C@]12C`, the Potency entry in assay [1], in assay [2] and in assay [6] was “inactive” throughout. The compound was classed as inactive in assay [3] and in assay [4].
On to `NC(=O)N1c2ccccc2CC(=O)c2ccccc21`, for which the Potency entry in assay [1], in assay [2] and in assay [6] was “inactive” throughout. In addition, in assay [3], the compound was classed as inactive.
For the compound `N[C@@H](C(=O)N[C@@H]1C(=O)N2C(C(=O)O)=C(Cl)CS[C@H]12)c1ccccc1`, the Potency entry in assay [1] was “inactive”. Moreover, the activity change, negative = inhibition was 3% [at 9.18 µM] in assay [2], -1.8% [at 12.6 µM] in assay [3] and 10.7% [at 11.5 µM] in assay [4]. Besides, the activity change in assay [6] is -11.4% [at 0.858 µM].
With `COc1cc([C@@H]2c3cc4c(cc3[C@H](O)[C@H]3COC(=O)[C@H]23)OCO4)cc(OC)c1OC`, the Potency entry in assay [1], in assay [2] and in assay [6] was “inactive” in each case. Also, the compound was classed as inactive in assay [3] and in assay [4].
`Nc1nc(N)nc(-c2cc(Cl)ccc2Cl)n1`: the Potency result in assay [1], in assay [2] and in assay [6] was “inactive” in each case. Besides, the outcome in assay [3] and in assay [4] was inactive.
In the case of `O=C(N[C@H](CO)[C@H](O)c1ccc([N+](=O)[O-])cc1)C(Cl)Cl`, the Potency entry in assay [1], in assay [2] and in assay [6] was “inactive” throughout. For the same compound, the compound was classed as inactive in assay [4].
As to `NCCCC(O)(P(=O)(O)O)P(=O)(O)O`, the Potency entry in assay [1] and in assay [2] was “inactive” throughout. The outcome in assay [3] and in assay [4] was inactive.
As for `O=S(=O)(O)CCS`, the Potency entry in assay [1], in assay [2] and in assay [6] was “inactive” each time. Further, the result in assay [3] and in assay [4] was inactive.
